Test [1] has as its target human Peroxisome Proliferator-activated Receptor delta (PPARd), PPARD (gene 5467) (UniProt Q03181). Briefly: ATG_PPARd_TRANS: Attagene TRANS-FACTORIAL HepG2 Assay for human Peroxisome Proliferator-activated Receptor delta (PPARd) (AID 2283002). The method, boiled down: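 Measured quantity: GAL4-UAS reporter transcript induction in HepG2 after 24 h chemical dosing, with NR-Gal4 chimeras supplied by transient transfection. Detection by RT-PCR and capillary electrophoresis; upward fit against DMSO.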

The target of test [2] is Peroxisome proliferator-activated receptor gamma (Homo sapiens) (UniProt P37231). In words: ATG_PPARg_TRANS: Attagene TRANS-FACTORIAL HepG2 Assay for human Peroxisome Proliferator-activated Receptor-gamma (PPARg) (AID 2283007). The method, boiled down: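 Gain-of-signal endpoint relative to DMSO, derived from reporter mRNA levels quantified by RT-PCR and capillary electrophoresis. Cells were HepG2 transiently expressing a chimeric NR-Gal4 construct with GAL4-UAS reporters, exposed to chemicals for 24 h.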

In test [3] the target is Nuclear receptor subfamily 1 group I member 2 (Homo sapiens) (UniProt O75469). Briefly: ATG_PXR_TRANS: Attagene TRANS-FACTORIAL HepG2 Assay for human Pregnane X Receptor (PXR) (AID 2283008). The method, boiled down: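 Trans-factorial format: exogenous NR-Gal4 fusion activity, not endogenous factor, in transfected human HepG2 liver cells. After 24 h dosing, RNA isolated, reverse-transcribed, amplified and resolved by capillary electrophoresis; induction scored versus DMSO.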

Test [4] deals with Retinoic acid receptor RXR-alpha (Homo sapiens) (UniProt P19793). In words: ATG_RXRa_TRANS: Attagene TRANS-FACTORIAL HepG2 Assay for human Retinoid X Receptor alpha (RXRa) (AID 2283012). In outline: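 Chimeric NR-GAL4 trans-activation in HepG2, 24 h treatment; reporter transcripts quantified by fluorescence on capillary electrophoresis, analysed for upward change from DMSO.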

Test [5] has as its target human Retinoid X Receptor beta (RXRb), RXRB (gene 6257) (UniProt P28702). In words: ATG_RXRb_TRANS: Attagene TRANS-FACTORIAL HepG2 Assay for human Retinoid X Receptor beta (RXRb) (AID 2283013). The method, boiled down: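 After a 24 h incubation with test chemical, transfected HepG2 cells carrying NR-Gal4 fusions and GAL4-UAS reporter transcription units yield RNA whose reporter cDNA is FAM-labelled, HpaI-cut and sized by capillary electrophoresis; increases over DMSO are scored.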

The target of test [6] is human Thyroid Receptor alpha (THRa1), THRA (gene 7067) (UniProt P10827). In words: ATG_THRa1_TRANS: Attagene TRANS-FACTORIAL HepG2 Assay for human Thyroid Receptor alpha (THRa1) (AID 2283014). The method, boiled down: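 HepG2 cells transiently transfected with multiplexed GAL4-UAS reporter units for exogenous chimeric THRa1-Gal4; reporter mRNA measured 24 h after dosing by RT-PCR, 6-FAM labelling, HpaI digestion and capillary electrophoresis. Gain-of-signal fitted versus DMSO baseline.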

Test [7] has as its target human Retinoic Acid Receptor beta (RARb), RARB (gene 5915) (UniProt P10826). In words: ATG_RARb_TRANS: Attagene TRANS-FACTORIAL HepG2 Assay for human Retinoic Acid Receptor beta (AID 2283004). In outline: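 HepG2 cells transiently transfected with multiplexed GAL4-UAS reporter units expressing chimeric NR–Gal4 fusions; 24 h compound exposure. Reporter mRNA quantified by RT-PCR, 6-FAM labelling, HpaI digestion and capillary electrophoresis; gain-of-signal fitted against DMSO baseline.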

Test [8] has as its target human RAR-related Orphan Receptor beta (RORb), RORB (gene 6096) (UniProt Q92753). Briefly: ATG_RORb_TRANS: Attagene TRANS-FACTORIAL HepG2 Assay for human RAR-related Orphan Receptor beta (RORb) (AID 2283010). The method, boiled down:
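Multiplexed transcription-factor reporter assay: HepG2 cells transiently carrying NR-Gal4/GAL4-UAS constructs, 24 h treatment, mRNA quantified by RT-PCR plus capillary electrophoresis fluorescence; activity scored as induction over DMSO.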

Test [9] deals with human Retinoic Acid Receptor gamma (RARg), RARG (gene 5916) (UniProt P13631). In words: ATG_RARg_TRANS: Attagene TRANS-FACTORIAL HepG2 Assay for human Retinoic Acid Receptor gamma (RARg) (AID 2283009). In outline:
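Gain-of-signal relative to DMSO is reported from fluorescent capillary electrophoresis of RT-PCR reporter products. These came from HepG2 cells expressing transfected RARg-GAL4 chimeras with UAS reporters, harvested 24 h after dosing.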

The target of test [10] is human RAR-related Orphan Receptor gamma (RORg), RORC (gene 6097) (UniProt P51449). In words: ATG_RORg_TRANS: Attagene TRANS-FACTORIAL HepG2 Assay for human RAR-related Orphan Receptor gamma (RORg) (AID 2283011). The method, boiled down: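 Readout: reporter transcript induction (RT-PCR, fluorescent primer extension, capillary electrophoresis) after 24 h compound exposure of transiently transfected HepG2 cells carrying a RORg-Gal4 chimera and GAL4-UAS reporters; DMSO served as baseline, with increasing signal fitted.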

In test [11] the target is Retinoic acid receptor alpha (Homo sapiens) (UniProt P10276). In words: ATG_RARa_TRANS: Attagene TRANS-FACTORIAL HepG2 Assay for human Retinoic Acid Receptor alpha (RARa) (AID 2283005). The method, boiled down: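 HepG2 cells transiently transfected with multiple reporter units expressing chimeric RARα-GAL4 fusion, with GAL4-UAS-driven reporters. After 24 h compound exposure, reporter mRNA induction quantified by RT-PCR and capillary electrophoresis with fluorescent labeling; gain-of-signal fitted relative to DMSO control.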

Experimental findings from PubChem BioAssay (EPA / NIEHS) are described below.

Inconclusive results are not listed. Activity calls are given as the source filed them. Rule for the calls: active = hit-call score of the fitted dose curve at least 0.9, where 1 is the maximum; inconclusive = response in the unintended direction; inactive = score below 0.9.

Chain of Retinoic acid receptor alpha (Homo sapiens) (P10276 whole entry, looked up, the tested form may be a part): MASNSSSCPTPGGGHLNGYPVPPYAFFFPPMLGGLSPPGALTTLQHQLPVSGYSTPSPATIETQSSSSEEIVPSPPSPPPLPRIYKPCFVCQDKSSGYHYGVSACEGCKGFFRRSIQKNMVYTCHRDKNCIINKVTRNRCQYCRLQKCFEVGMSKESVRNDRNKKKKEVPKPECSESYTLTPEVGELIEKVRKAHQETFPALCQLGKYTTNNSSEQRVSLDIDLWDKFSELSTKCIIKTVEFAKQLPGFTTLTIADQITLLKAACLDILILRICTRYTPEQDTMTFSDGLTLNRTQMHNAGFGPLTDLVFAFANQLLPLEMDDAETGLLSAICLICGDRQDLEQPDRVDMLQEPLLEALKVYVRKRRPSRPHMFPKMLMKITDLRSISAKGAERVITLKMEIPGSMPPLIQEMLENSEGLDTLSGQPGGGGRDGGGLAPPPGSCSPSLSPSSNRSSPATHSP
Chain of human Retinoic Acid Receptor gamma (RARg), RARG (gene 5916) (P13631 whole entry, looked up, the tested form may be a part): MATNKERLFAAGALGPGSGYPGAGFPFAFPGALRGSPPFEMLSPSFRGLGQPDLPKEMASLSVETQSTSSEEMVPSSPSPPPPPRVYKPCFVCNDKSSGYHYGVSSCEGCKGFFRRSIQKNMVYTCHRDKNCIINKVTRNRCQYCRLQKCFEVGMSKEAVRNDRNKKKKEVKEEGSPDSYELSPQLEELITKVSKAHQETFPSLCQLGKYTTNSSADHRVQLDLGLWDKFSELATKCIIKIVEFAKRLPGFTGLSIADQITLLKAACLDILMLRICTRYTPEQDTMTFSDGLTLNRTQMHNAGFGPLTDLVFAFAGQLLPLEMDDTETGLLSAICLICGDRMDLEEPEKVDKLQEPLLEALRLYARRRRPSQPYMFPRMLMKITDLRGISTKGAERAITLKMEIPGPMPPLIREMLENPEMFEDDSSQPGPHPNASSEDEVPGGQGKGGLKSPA
Chain of human Retinoid X Receptor beta (RXRb), RXRB (gene 6257) (P28702 whole entry, looked up, the tested form may be a part): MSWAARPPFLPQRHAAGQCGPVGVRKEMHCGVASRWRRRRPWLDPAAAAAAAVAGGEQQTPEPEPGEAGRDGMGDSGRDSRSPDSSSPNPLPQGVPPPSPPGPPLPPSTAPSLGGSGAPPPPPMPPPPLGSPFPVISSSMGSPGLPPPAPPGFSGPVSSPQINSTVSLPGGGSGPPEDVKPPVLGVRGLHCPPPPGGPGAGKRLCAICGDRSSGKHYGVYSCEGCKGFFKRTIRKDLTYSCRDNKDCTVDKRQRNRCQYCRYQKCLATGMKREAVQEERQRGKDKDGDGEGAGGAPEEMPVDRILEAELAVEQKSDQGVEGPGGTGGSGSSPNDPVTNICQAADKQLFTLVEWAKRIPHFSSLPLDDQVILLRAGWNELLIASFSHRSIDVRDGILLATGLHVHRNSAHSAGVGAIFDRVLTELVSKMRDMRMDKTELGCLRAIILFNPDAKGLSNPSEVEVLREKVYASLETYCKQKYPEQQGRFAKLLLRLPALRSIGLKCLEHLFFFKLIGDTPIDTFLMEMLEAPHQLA
Chain of human Thyroid Receptor alpha (THRa1), THRA (gene 7067) (P10827 whole entry, looked up, the tested form may be a part): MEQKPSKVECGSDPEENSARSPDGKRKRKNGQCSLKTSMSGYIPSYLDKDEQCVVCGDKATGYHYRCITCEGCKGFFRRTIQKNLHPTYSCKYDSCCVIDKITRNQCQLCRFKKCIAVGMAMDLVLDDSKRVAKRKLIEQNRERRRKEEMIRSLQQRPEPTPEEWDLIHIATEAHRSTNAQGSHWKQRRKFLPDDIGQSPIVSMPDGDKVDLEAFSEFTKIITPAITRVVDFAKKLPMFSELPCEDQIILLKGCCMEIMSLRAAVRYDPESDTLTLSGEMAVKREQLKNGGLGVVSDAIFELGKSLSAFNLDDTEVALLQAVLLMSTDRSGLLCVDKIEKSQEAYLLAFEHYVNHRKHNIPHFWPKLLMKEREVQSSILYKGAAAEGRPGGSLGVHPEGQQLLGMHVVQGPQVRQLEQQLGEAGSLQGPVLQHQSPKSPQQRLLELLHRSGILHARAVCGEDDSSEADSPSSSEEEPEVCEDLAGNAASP
Chain of Nuclear receptor subfamily 1 group I member 2 (Homo sapiens) (O75469 whole entry, looked up, the tested form may be a part): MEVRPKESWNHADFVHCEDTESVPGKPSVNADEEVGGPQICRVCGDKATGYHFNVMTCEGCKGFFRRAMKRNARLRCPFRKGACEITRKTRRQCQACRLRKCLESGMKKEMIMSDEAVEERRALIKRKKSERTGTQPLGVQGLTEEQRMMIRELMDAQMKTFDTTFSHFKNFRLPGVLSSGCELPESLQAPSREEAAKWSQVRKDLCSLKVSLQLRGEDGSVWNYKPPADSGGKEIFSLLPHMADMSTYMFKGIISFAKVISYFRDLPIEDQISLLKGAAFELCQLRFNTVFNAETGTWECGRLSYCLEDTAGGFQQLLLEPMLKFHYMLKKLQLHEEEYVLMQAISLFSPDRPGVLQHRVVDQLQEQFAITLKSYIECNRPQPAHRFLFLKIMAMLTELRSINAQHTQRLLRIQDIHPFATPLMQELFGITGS
Chain of Peroxisome proliferator-activated receptor gamma (Homo sapiens) (P37231 whole entry, looked up, the tested form may be a part): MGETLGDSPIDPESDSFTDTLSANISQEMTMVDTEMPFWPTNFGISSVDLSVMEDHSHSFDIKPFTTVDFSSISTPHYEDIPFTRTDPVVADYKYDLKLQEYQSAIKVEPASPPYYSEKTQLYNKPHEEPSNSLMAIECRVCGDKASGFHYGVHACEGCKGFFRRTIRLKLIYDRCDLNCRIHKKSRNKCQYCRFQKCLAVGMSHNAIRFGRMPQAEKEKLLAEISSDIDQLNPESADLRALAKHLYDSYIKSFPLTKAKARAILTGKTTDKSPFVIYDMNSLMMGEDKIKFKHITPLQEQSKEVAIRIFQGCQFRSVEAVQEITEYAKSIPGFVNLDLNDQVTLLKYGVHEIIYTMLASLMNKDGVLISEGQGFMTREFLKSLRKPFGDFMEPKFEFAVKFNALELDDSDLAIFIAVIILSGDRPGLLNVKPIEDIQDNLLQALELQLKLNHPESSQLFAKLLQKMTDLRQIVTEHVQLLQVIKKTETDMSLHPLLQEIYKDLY
Chain of human RAR-related Orphan Receptor gamma (RORg), RORC (gene 6097) (P51449 whole entry, looked up, the tested form may be a part): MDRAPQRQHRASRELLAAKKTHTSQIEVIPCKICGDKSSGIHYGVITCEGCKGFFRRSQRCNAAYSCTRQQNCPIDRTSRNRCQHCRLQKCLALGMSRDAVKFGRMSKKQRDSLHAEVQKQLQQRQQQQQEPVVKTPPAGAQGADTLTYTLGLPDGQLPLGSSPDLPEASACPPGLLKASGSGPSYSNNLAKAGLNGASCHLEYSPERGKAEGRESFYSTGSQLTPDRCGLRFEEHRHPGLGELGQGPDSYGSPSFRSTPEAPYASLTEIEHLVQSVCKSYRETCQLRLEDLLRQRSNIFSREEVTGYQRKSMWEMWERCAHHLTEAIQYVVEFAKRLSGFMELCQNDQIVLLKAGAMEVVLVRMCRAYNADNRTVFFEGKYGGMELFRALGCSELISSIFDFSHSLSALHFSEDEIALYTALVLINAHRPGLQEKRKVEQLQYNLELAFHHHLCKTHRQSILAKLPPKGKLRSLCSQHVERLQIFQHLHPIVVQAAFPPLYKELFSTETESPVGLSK
Chain of human Peroxisome Proliferator-activated Receptor delta (PPARd), PPARD (gene 5467) (Q03181 whole entry, looked up, the tested form may be a part): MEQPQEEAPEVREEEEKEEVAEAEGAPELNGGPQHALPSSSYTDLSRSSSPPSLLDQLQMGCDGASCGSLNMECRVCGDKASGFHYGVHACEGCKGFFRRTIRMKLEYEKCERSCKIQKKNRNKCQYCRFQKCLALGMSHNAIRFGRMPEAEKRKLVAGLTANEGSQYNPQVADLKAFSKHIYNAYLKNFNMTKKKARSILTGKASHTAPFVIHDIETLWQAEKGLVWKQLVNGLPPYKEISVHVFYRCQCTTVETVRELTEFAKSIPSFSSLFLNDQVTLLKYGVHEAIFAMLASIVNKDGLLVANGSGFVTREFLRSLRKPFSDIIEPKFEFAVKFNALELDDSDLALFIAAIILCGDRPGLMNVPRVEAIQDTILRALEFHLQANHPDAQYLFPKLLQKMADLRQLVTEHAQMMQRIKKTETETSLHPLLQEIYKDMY
Chain of human RAR-related Orphan Receptor beta (RORb), RORB (gene 6096) (Q92753 whole entry, looked up, the tested form may be a part): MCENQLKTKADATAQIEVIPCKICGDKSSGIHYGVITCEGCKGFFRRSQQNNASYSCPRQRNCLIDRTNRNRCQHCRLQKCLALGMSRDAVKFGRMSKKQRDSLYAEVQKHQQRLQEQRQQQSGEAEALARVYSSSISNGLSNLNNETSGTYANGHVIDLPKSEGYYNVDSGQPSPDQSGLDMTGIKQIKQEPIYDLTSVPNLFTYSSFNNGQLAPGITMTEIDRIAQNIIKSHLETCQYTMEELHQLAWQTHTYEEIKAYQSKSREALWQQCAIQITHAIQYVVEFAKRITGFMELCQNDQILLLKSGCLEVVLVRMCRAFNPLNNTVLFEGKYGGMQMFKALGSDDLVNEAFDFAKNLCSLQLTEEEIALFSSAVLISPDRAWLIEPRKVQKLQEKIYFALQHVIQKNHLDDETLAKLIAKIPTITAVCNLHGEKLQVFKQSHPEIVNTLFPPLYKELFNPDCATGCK
Chain of human Retinoic Acid Receptor beta (RARb), RARB (gene 5915) (P10826 whole entry, looked up, the tested form may be a part): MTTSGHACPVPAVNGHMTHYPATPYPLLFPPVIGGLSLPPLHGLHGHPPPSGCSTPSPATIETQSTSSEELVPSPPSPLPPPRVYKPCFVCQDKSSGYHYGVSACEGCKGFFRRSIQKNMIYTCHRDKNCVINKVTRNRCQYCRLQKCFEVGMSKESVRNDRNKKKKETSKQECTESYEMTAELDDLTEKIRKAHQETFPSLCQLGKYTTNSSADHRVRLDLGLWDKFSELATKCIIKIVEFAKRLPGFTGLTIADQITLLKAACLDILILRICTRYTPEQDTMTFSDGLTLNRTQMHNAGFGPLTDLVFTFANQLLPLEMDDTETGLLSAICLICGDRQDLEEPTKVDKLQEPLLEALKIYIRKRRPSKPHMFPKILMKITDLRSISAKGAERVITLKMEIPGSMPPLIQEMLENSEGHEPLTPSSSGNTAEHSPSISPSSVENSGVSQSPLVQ

As for `c1ccc(-c2nc3ccccc3[nH]2)cc1`, the molecule was classed as inactive in [1], in [2], in test [4], in test [5] and in test [6]. Further, the AC50 in test [3] is 23.4 µM (active).

Turning to `CC1CCC(C(C)(C)S)C(=O)C1` (configuration not stated), the molecule was called inactive in test [1], in test [4], in [5] and in [6]. Further, the values for the AC50 in test [2] and in test [3] were 81.1 µM (active) and 1.89 µM (active), respectively.

For `CO[Si](C)(C)OC`, the molecule was classed as inactive in test [7], in [2], in test [3] and in test [6].

For the molecule `[Cl][Eu]([Cl])[Cl]`, the molecule was classed as inactive in [1], in [2], in test [3] and in [5].

Turning to `C=CCNCC=C`, the call in [7], in test [2], in [3], in test [8], in test [4] and in [6] was inactive.

Turning to `CC(C)(C)C1CCC(=O)CC1`, the call in [1], in test [3], in [9], in test [8], in test [10] and in test [4] was inactive. For the same molecule, in test [5], the result was inactive.

Consider `CC(C)(C)NC(=O)[C@H]1CC[C@H]2[C@@H]3CC[C@H]4NC(=O)C=C[C@]4(C)[C@H]3CC[C@]12C`, for which the molecule was classed as inactive in test [1] and in [4]. Also, in [3], the AC50 is 19.8 µM (active).

As to `CCCCC(CC)COS(=O)(=O)O` (configuration not stated), the call in [1], in test [3] and in test [6] was inactive.

As to `Cc1noc(NS(=O)(=O)c2ccc(N)cc2)c1C`, the outcome in [7], in test [11], in [4] and in [6] was inactive.

For the molecule `CCCC/C=C/C=C\C=O`, the molecule was called inactive in test [1], in test [4] and in test [6]. Moreover, the figures for the AC50 in test [2] and in [3] were 7.73 µM (active) and 1.57 µM (active), respectively.

In the case of `CCCCOC(=O)C(C)CC` (configuration not stated), the result in test [1], in [3] and in [5] was inactive.

For `CCCCOCCOCCOC(C)=O`, the molecule was classed as inactive in [1], in test [10], in test [4] and in test [6].

Consider `CC(C)=CCl`, for which the call in [1], in test [9], in test [10], in [4] and in test [6] was inactive.

Consider `CC1CC(=O)CC(C)(C)C1` (configuration not stated), for which the molecule was called inactive in [1], in [3] and in test [9].

For `CCc1occc(=O)c1O`, the molecule was called inactive in test [1], in test [4] and in [6].

`CC(C)CO`: the result in [7] and in [11] was inactive.

For the molecule `CC1CCC(=O)C1=O` (configuration not stated), the molecule was called inactive in test [7], in test [2] and in test [3]. In addition, the AC50 in test [5] was 59.8 µM (active).

Turning to `CCCCCCCCCC(C)=O`, the molecule was classed as inactive in test [1], in test [2], in test [3], in test [4], in test [5] and in [6].

Regarding `CCCCc1ccc(Cl)cc1`, the call in [1], in test [2], in test [3], in [4] and in test [5] was inactive.

On to `C[Si]1(C)O[Si](C)(C)O[Si](C)(C)O[Si](C)(C)O[Si](C)(C)O1`, for which the outcome in test [1], in [2], in [3], in test [10], in [4] and in test [6] was inactive.

In the case of `CCCCCCCOC(=O)c1ccc(O)cc1`, the result in test [7], in [11], in [2] and in [9] was inactive. For the same molecule, the AC50 in test [5] is 11.1 µM (active).

Turning to `NC(=O)Nc1ccccc1`, in [7], the call was inactive.

Take `C=Cc1cccc(C)c1`: the outcome in test [1], in test [2], in test [3], in test [10], in [5] and in [6] was inactive.

Regarding `CCCCC1CCC(=O)O1` (configuration not stated), the molecule was called inactive in test [7], in [11], in [2], in test [9], in test [4] and in [5]. In test [3], the AC50 was 41.4 µM (active).

As for `Cc1cc(=O)[nH]c(=O)[nH]1`, the molecule was classed as inactive in test [1], in [3], in test [10], in test [4] and in test [6].

With `CC(C)(CO)C(O)C(=O)NCCCO` (configuration not stated), the molecule was called inactive in test [1], in test [2] and in [4].

Take `COC(=O)c1ccccc1C`: the call in [1], in [2], in test [10] and in test [6] was inactive.

Consider `CC(C)C(=O)OCCOc1ccccc1`, for which the molecule was called inactive in [1], in test [2], in test [8] and in [10].

Turning to `CCCCNS(=O)(=O)c1ccc(C)cc1`, the outcome in test [1], in test [3], in test [4] and in [6] was inactive.

For the molecule `c1ccc2cnccc2c1`, the outcome in test [1], in [2], in [3], in [4] and in test [6] was inactive.

Consider `CCc1cccc(C)c1N`, for which the result in [7], in test [11], in test [2], in test [3], in test [9] and in test [4] was inactive. The call in [5] was inactive.

In the case of `Cc1cccc(C(C)(C)C)c1O`, the molecule was classed as inactive in test [7], in [11], in test [2], in test [9] and in [4]. The AC50 is 19.9 µM (active) in [3] and 46.4 µM (active) in test [5].

For orientation: AC50 means the concentration at which the activity in the assay is half-maximal.
